# Source: PubChem (National Center for Advancing Translational Sciences (NCATS))
# Sm TGR block: blocks Schistosoma mansoni thioredoxin glutathione reductase. Q962Y6. purified TGR, DTNB reduction, TNB absorbance 405 nm. Potency, µM (highest dose often 114 µM), without a hit: at the highest dose activity change, negative = inhibition, actives largely listed as inhibitors. 360,000 tested, 3% active. AID 485364; also: nearly all actives have a fitted effect of over 60% in size
#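 First, TGR (20 nM dispensed) and NADPH were mixed with compound. Second, a 15 min room-temperature incubation followed. Third, further NADPH and then DTNB were added to start the reaction. Finally, TNB absorbance was monitored kinetically.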
# AmpC no deterg: blocks E. coli AmpC beta-lactamase in detergent-free assay; AmpC nitrocefin hydrolysis, absorbance 480 nm, 0.0001% Triton; Potency, µM (highest dose often 57.1 µM), without a hit: top-dose activity change, negative = inhibition, hits mostly inhibitors; 330,000 tested, 0.52% active;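 also: plate controls were no compound for no effect and no enzyme for full effect; nearly all actives have a fitted effect of over 20% in size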
# Target sequence (P00811 whole entry, looked up): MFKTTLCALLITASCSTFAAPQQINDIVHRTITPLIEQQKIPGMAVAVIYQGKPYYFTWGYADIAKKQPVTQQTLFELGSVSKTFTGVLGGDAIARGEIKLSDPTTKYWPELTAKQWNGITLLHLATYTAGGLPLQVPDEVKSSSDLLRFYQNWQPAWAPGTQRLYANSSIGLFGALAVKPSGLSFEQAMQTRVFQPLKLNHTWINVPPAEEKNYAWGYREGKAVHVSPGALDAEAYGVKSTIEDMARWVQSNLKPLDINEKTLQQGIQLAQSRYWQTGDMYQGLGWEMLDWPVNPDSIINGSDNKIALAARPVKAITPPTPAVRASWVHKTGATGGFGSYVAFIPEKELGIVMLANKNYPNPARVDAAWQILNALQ
#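 AmpC (5.3 nM in the dispensed reagent) in 20 mM phosphate pH 7.0 with 0.01% (detergent screen) or 0.0001% Triton X-100 was preincubated with compounds for 15 min at room temperature. Nitrocefin was then added from an 800 uM solution, and hydrolysis was followed at 480 nm.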
# AmpC inh detg: AmpC beta-lactamase inhibition with detergent present | AmpC hydrolysis of nitrocefin, absorbance 480 nm, 0.01% Triton | 370,000 tested, 0.041% active | Potency, µM (doses to about 114 µM), without a hit: top-dose activity change, negative = inhibition, usual class: inhibitors;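 also: 0% = no-compound wells and -100% = no-enzyme wells; nearly all actives have a fitted effect of over 25% in size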
#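 20 mM phosphate pH 7.0 + 0.01% (detergent screen) or 0.0001% Triton X-100; 5.3 nM AmpC reagent; cpd preinc 15 min RT; nitrocefin (800 uM stock) to start; A480 q20 s × 4 min; Activity was normalised to no-enzyme and no-compound control wells.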
# FMDV antiviral: antivirals against foot and mouth disease virus. Potency, µM (doses to about 57.9 µM), for inactives: top-dose activity change, negative = inhibition, hits mostly inhibitors. 410,000 tested, 1.2% active. FMDV antiviral cell-based qHTS; calls by dose curve; tested in HEK293T cells; also: read-out not given here; nearly all actives have a fitted effect of over 45% in size
# AMA1 RON2 block: disrupts binding of P. falciparum AMA1 to RON2. AlphaScreen AMA1-biotinylated RON2 peptide binding. Potency, µM (highest dose often 58.2 µM), inactives show top-dose activity change, negative = inhibition, most hits filed as inhibitors. AID 720542. 360,000 tested, 0.2% active;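 also: 0% = vehicle wells and -100% = peptide control; nearly all actives have a fitted effect of over 45% in size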
#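 AMA1 (3D7) with his tag at 25 nM final met compounds first, then biotinylated RON2 peptide at 25 nM; detection used donor plus acceptor beads, 10 µg/mL apiece, read by AlphaScreen after 30 min at room temperature.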
# Numbers without * were called inactive; ? = inconclusive; / = no result given; [ ] = dose if it differs, or a comment. Compounds with a hit are over-represented: about 4.1% of the library has one in this group of screens. Unless noted, calls follow the shape of the dose curve; as a rule, active = well fitted curve in the direction sought with a large enough effect; inconclusive = small, poorly fitted or top-dose-only effect, or another doubt; inactive = no such curve, though single readings can be large; an effect the other way counts as inactive or inconclusive. Unless noted, % is scaled to controls: 0 for no effect and ±100 for the full control effect; potency is read from the fitted curve at half-maximal effect.
SMILES,Sm TGR block,AmpC no deterg,AmpC inh detg,FMDV antiviral,AMA1 RON2 block
c1ccc(CCNc2ccc3nncn3n2)cc1,-4%,1%,?,2%,7%
CCCC(=O)NC(=S)Nc1cccc2c(O)cccc12,14µM*,-47%,?,33%,30%
O=C1NC(=O)C(=Cc2ccc(SC3CCCCC3)o2)C(=O)N1,40µM*,-50%,-8%,18µM*,0%
CC(C)(C)N=C1C([N+](=O)[O-])=CC=C2C1=NC1(CCCCC1)N2O,?,-21%,6%,0%,?
COc1ccc(CC(=O)Nc2cccc(-c3ccc4nnc(C)n4n3)c2)cc1,2%,61%,4%,-25%,5%
CCCNC(=O)Cn1c(=O)cc(C)c2c(C)nn(-c3cccc(F)c3)c21,10%,/,2%,-13%,/
COc1ccc(CCNc2cc(N3CCN(C(=O)c4ccc(C)cc4)CC3)ccc2[N+](=O)[O-])cc1OC,-9%,-33%,-15%,/,/
NC(=NC1CCCCC1)c1ccc(Cl)cc1,/,-25%,2%,1.4µM*,6%
O=C(NCCc1ccc(F)cc1)C(=O)NCC1CCCN1S(=O)(=O)c1ccccc1 (centres undefined),-1%,?,-14%,40µM*,7%
CCCCOc1ccc(Br)cc1CSC(=N)N,-2%,-6%,-10%,13µM*,-21%
COc1ccc(C2=CC(=O)C=CC2=O)cc1,0.89µM*,32µM*,?,/,/
COC(=O)c1c(NC(=O)CCl)sc(C(=O)N2CCOCC2)c1C,32µM*,178%,-13%,-22%,7%
Cc1ccc(C)c(NC(=O)c2nc(Cl)ccc2Cl)c1,-4%,-9%[11.4 µM],?,41%,-3%
Cc1ccc(CNC(=O)C2CCCN(c3nc4c(C)cc(C)cc4s3)C2)cc1 (centres undefined),-1%,/,-1%,1%,/
COCc1c(Br)c(C)nc2sc3c(=O)n(-c4cccc(Br)c4)nnc3c12,0%,/,3%,0%,/
Cc1ccc(S(=O)(=O)ON2C(=O)c3ccccc3C2=O)c(C)c1,1.4µM*,-27%,79µM*,?,-14%
O=C(O)c1cccc(NC(=S)NC(=O)c2ccncc2)c1,32µM*,-19%,-4%,-12%,-11%
CC1(C)CC(=O)c2cc(C(=O)Nc3ccc(Cl)cc3)c(=O)[nH]c2C1,-1%,/,5%,77%,/
COC(=O)c1ccc2nc(NC(=O)C(C)(C)C)sc2c1,20%,-5%,-1%,14µM*,5%
CC(C)(C)c1ccc(C(=O)Nc2ccc(Oc3cccnc3)nc2)cc1,-11%,2%,-13%,35µM*,3%
C=C1C(=O)[C@]23C[C@H]1CCC2[C@]1(C)C(=O)CC[C@@](C)(C(=O)O)C1C[C@@H]3O (some centres undefined),/,/,/,35µM*,0%
Cc1cc(C(=O)N/N=C/c2ccc3c(c2)OCO3)c(C)n1-c1ccc(F)cc1,-19%,-44%,3%,46%,1%
CCC(=O)N1CCc2cc(Br)cc(S(=O)(=O)NCCc3ccccc3)c21,8%,/,4%,86%,/
CC(C)Cn1c(=O)c2sccc2n2c(CCCC(=O)NCc3ccccc3Cl)nnc12,-4%,/,13%,-15%,/
CCOc1ccc(OCC)c(NS(=O)(=O)c2c(C)[nH]c(=O)[nH]c2=O)c1,8%,/,-6%,8%,/
SMILES,Sm TGR block,AmpC no deterg,AmpC inh detg,FMDV antiviral,AMA1 RON2 block
COc1ccc(OC)c(/C=C/C(=O)N2C(=O)c3cccc(N)c3C2=O)c1,-12%,32µM*,-2%,?,3%
O=C(Nc1ccc(N2CCN(C(=O)c3ccccc3)CC2)c(Cl)c1)c1ccco1,?,-24%,-2%,-68%,-12%
CC(=O)c1c2c3c(cccc3n(C)c1=O)C(=O)c1ccccc1-2,8.9µM*,-18%,-4%,-11%,-10%
OC[C@H]1OC([S-])[C@H](O)[C@@H](O)[C@@H]1O.[Au+] (some centres undefined),/,/,/,0%,/
CC(C)=CCC1=C(OCC(=O)O)C(=O)c2ccccc2C1=O,10µM*,-35%,8%,?,-2%
Cc1ccc(CNc2nc(CN3CCN(C=O)CC3)nc3ccccc23)o1,/,/,/,-3%,/
Oc1ccc(CNc2cccc(C(F)(F)F)c2)c2cccnc12,0.32µM*,-27%,?,/,/
COc1ccc(C)cc1NC(=O)Nc1nnc(N2CCCCC2)s1,-4%,/,-3%,-5%,/
O=C(NCCc1ccccc1)c1ccc(Cl)c(S(=O)(=O)N2CCCC2)c1,-7%,175%,-4%,-7%,6%
CCCn1c(N)c(N(CCOC)C(=O)c2cc(-c3ccco3)nc3ccccc23)c(=O)[nH]c1=O,18µM*,-14%,0%,-23%,?
COc1ccc(-c2nc(CSCC(=O)N3CCN(c4cccc(C)c4)C(C)C3)c(C)o2)cc1OC (centres undefined),45µM*,246%,2%,?,?
Nc1cccc2c1C(=O)N(C(=O)/C=C/c1cccc(Br)c1)C2=O,2.5µM*,-43%,-5%,?,15%
CCC1(c2cccc(Cl)c2)NC(=O)N(Cc2cc(C(=O)OC)c(C)o2)C1=O (centres undefined),25%,0%,7%,28µM*,-7%
CCOc1ccc(CCNC(=O)c2ccc(CNS(=O)(=O)c3ccccc3)cc2)cc1OCC,-13%,-12%,-2%,28µM*,-6%
CCC(COC)NC(=O)c1cnn(-c2ncc3c(n2)-c2ccccc2CC3)c1C (centres undefined),/,/,/,29%,/
O=C1Nc2ccc(F)cc2C12Nc1ccccc1-c1nnc(SCc3ccccc3)nc1O2 (centres undefined),-10%,18µM*,-10%,/,-9%
COc1ccc(CCNC(=O)c2ccc(N(C)S(=O)(=O)c3ccc(C)cc3)cc2)cc1,15%,-45%,?,?,9%
COc1ccc(OC)c(CN2CCCC(c3nc(-c4ccncc4)ncc3-c3ccccc3C)C2)c1 (centres undefined),/,/,/,4%,/
Cc1ccc(CNC(=O)C2CCC(CNS(=O)(=O)c3ccc(C)cc3)CC2)cc1 (centres undefined),33%,/,13%,9%,/
NS(=O)(=O)c1ccc2ccccc2c1,-9%,-18%,-9%,6%,-11%
Oc1ccc(NCc2cccc(OCc3ccc(F)cc3)c2)cc1,28µM*,-56%,2%,4%,31%
